The whole screen tested about 120,000 compounds, of which about 840 (0.7%) were called active.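 How the source made its calls: active means inhibition above the batch mean plus 3 SD, and confirmed as a hit on visual image review (cut at about 43% in these data); inconclusive means passes the inhibition cutoff but fails visual image review; inactive means the rest.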 Only a selection was taken, and actives are over-represented in it overall.
assay: E-selectin induction blockers in HUVEC – imaging, immunofluorescence, high content, primary screen (AID 1246); conditions: HUVEC TNFa-induced E-selectin immunofluorescence, at 2 µM, hits give high values;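 further: 0% = TNF-stimulated DMSO wells and 100% = unstimulated control wells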

inhibition, inactive:
N#CC1=C(N)Oc2[nH]c(=S)[nH]c(=O)c2C12C(=O)Nc1ccccc12 (centres undefined) -26.7%
CCc1cc2c(NC3CCCC3)ncnc2s1 -4.12%
N/C(Cc1ccc([N+](=O)[O-])cc1)=N\OC(=O)C1CCCCC1 -1.96%
COc1ccc(C2/C(=C(/O)c3ccccc3)C(=O)C(=O)N2c2ncccn2)cc1OC (centres undefined) -2.78%
Clc1ccc(CN2CCN(/N=C/c3cccnc3)CC2)cc1 -6.01%
Cc1cccc(C(=O)NNC(=O)c2cccc([N+](=O)[O-])c2)c1 -0.72%
O=C(NCc1nnc(SCC(=O)N2CCCc3ccccc32)o1)c1ccccc1F -38.5%
Cn1c(CCC(=O)Nc2ccccc2F)nnc1SCC(=O)Nc1ccccc1Cl -44.5%
COC(=O)c1c(C(=O)OC)c(-c2cccc(C)c2)n2c1CS(=O)C2 (centres undefined) 58.3%
COc1cccc(C(=O)N2CCCC(CCC(=O)NCc3ccc(F)c(F)c3)C2)c1 (centres undefined) -27.8%
O=C(/C=C/c1ccccc1Cl)Nc1ccc(S(=O)(=O)Nc2ncccn2)cc1 -13.4%
O=C(Oc1cccc(N2C(=O)C3C4c5ccccc5C(c5ccccc54)C3C2=O)c1)c1ccco1 (centres undefined) 13.7%
O=C(CN(CC1CCCO1)C(=O)CNS(=O)(=O)c1ccc(F)cc1)NCc1ccco1 (centres undefined) -15.3%
CC1(c2ccccc2Cl)NC(=O)N(CC(=O)NC(=O)NCc2ccco2)C1=O (centres undefined) 23.7%
CC(=O)c1ccc2c(ccc3ccccc32)c1 22.7%
CCN(CC)c1ccc2c(Nc3ccccc3)c(C=O)c(=O)oc2c1 -20.2%
C/C=N/NC(=O)CCCC(=O)N/N=C/C -10.5%
Cc1ccc(-c2csc3nnc(SCC(=O)NCc4ccco4)n23)cc1 -6.76%
C/[N+]([O-])=C\c1ccc([N+](=O)[O-])o1 -20.9%
Cc1cc(C)cc(OCC(=O)Nc2ccc(S(=O)(=O)Nc3ccccn3)cc2)c1 -36.2%
CCCCN(CC(=O)NC(C)(C)C)C(=O)C(=O)Nc1ccc2c(c1)OCCO2 -8.58%
Cc1ccc(S(=O)(=O)N(C)C)cc1NC(=O)c1ccccc1Br 21.2%
Cc1cc(Cl)ccc1N1C(=O)CC(SCCC(=O)O)C1=O (centres undefined) -14%
CCOc1cc(-c2nc3cc(C)ccn3c2NCC2CCCO2)ccc1O (centres undefined) -1.41%

inhibition, active:
CC(C)C(c1nnnn1Cc1ccccc1)N1CCC(C(N)=O)CC1 (centres undefined) 100%
COc1ccccc1CCNC(=O)c1cnccn1 70.2%
CCN(CC)Cc1cc(C(C)=O)ccc1O 47.5%
Cc1ccc(NC(=O)COc2ccc(-n3ccnc3)cc2)cc1Cl 73%
CC1=NN(C(C)C)C(=O)C1 53.9%

— PubChem BioAssay AID1246 (Columbia University Molecular Screening Center, 2008)
